Screens deposited in PubChem BioAssay by The Scripps Research Institute Molecular Screening Center.
MITF inh – inhibitors of human MITF; hit rate 0.91% among 650,000; inhibition, % at 2.6 µM; AlphaScreen MITF homodimerization, bead proximity signal; in the data active = inhibition above about 50%;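 note: 0% = vehicle wells with protein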
GPR151 ag – activates the human receptor GPR151 | Q8TDV0 | activation, % at 11.2 µM | PathHunter beta-arrestin GPR151 cells, luminescence | AID 1508602 | hit rate 1% among 650,000; in the data active = activation above about 4.9%;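 note: 0% = median of compound wells and 100% = cells with positive control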
FBW7 activator – human FBW7 E3 ligase activation, primary screen | AlphaScreen FBW7–phospho-cyclin E peptide binding, activator screen | normalized activity (activation), % at 26.1 µM | hit rate 0.13% among 650,000 | AID 1259310; in the data active = normalized activity above about 1.9%;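 note: purified mutant Fbw7 with reduced substrate affinity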
TEAD-YAP inh – TEAD-YAP interaction inhibition. hit rate 1.4% among 640,000. HEK-TIYL cells, TEAD-Gal4/YAP UAS-luciferase luminescence. inhibition, % at 9.12 µM; in the data active = inhibition above about 32%;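 note: 0% = median of test compound wells and 100% = reference inhibitor wells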
GPR151 conf act – confirmation of human GPR151 activators | shares compounds with GPR151 ag | GPR151 PathHunter beta-arrestin cells, luminescence, 90 min; % of EA-reagent control over plate median | activation, % at 11.2 µM | 6,700 tested, under 10 active | AID 1508609;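 active = mean percent activation across replicates above the confirmation screen cutoff of 4.91%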
GPR119 ag – activates human GPR119 in a GPR151 counter-screen | shares compounds with GPR151 ag | GPR119 PathHunter beta-arrestin cells, luminescence, 90 min; 0 = compound-well median, 100 = enzyme-acceptor control | activation, % at 11.2 µM | hit rate 0.3% among 6,700;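 active = mean percent activation in the counterscreen above 29.09%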;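 note: counterscreen on off-target GPR119 to flag nonselective hits from the GPR151 activator screen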
Target sequence (Q8TDV5 whole entry, looked up): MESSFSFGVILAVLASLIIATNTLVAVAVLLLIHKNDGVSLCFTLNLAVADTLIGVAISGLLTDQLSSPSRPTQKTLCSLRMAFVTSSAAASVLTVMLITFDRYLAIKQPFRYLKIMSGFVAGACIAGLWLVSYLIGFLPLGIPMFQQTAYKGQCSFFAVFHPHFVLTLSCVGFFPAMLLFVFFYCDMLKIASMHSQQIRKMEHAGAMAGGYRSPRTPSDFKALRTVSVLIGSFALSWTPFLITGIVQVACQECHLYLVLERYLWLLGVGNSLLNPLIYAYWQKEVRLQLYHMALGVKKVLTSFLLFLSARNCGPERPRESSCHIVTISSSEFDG
* marks the source's active call; other numbers are inactive results; nt = not tested or not shown. Most compounds without a hit are left out; they make up all but 3.5% or so of the library.

SMILES | MITF inh | GPR151 ag | FBW7 activator | TEAD-YAP inh | GPR151 conf act | GPR119 ag
CC(=O)c1ccc(NC(=O)CSc2nnc(C3CC3)n2C)cc1 | 9.8 | 2.4 | -0.1 | 13.5 | nt | nt
Cc1ccccc1NCC(=O)N/N=C/c1ccc(Cl)c([N+](=O)[O-])c1 | 14.7 | -0.8 | 0.2 | 0.7 | nt | nt
CCCNC(=O)c1cncc(-c2ccc(C(=O)NC3CC3)cc2)c1 | 2.8 | 5.7* | -0.1 | -7.1 | 0.9 | 5.8
NC(=O)COC(=O)CCN1c2ccccc2Sc2ccccc21 | -8.4 | 9.8* | -0.5 | 15.6 | -0.1 | -13.2
Cc1ccc(C(=O)N[C@H]2C[C@H]3C(=O)N[C@H](C)C(=O)N3C2)cc1 | 1.6 | 5.9* | -0.1 | 2.1 | 1.2 | 15.8
O=c1c2c(nc3nc(-c4ccccc4)[nH]n13)CCCC2 | 3.8 | 5.7* | 0.1 | 8.5 | -0.9 | -8.5
CC1=C(C(=O)OCc2ccc3c(c2)OCO3)C(c2ccccc2OC(C)C)NC(=O)N1 (stereo unspecified) | 11.6 | -0.2 | 1.1 | -9.0 | nt | nt
CC(C)(COC(=O)c1cccc2ccccc12)N=C1NS(=O)(=O)c2ccccc21 | -7.8 | 6.1* | -0.2 | -1.2 | 0.8 | 12.5
O=C(NCCN1CCn2cc(OCc3ccc(F)cc3)c(=O)cc2C1=O)C1CC1 | 5.3 | 6.7* | 0.0 | -0.4 | 0.9 | -10.8
C=CCNC(=O)C(=O)NCC1OCCCN1S(=O)(=O)c1ccc(F)cc1C (stereo unspecified) | -0.3 | 7.3* | 0.0 | -2.8 | 0.4 | -6.3
CC(=O)Nc1cnn(-c2ccc(C(=O)NC(c3ccncc3)c3ccccc3C)cc2)c1 (stereo unspecified) | -4.5 | 5.4* | 0.5 | -7.0 | 0.0 | 0.6
CCN1C(=O)S/C(=C\C(=O)O)C1=O | -0.7 | -1.3 | 0.0 | 0.7 | nt | nt
Cc1ccccc1OCC(=O)Nc1nc(-c2ccccc2)cs1 | -1.1 | -0.1 | -0.1 | -12.1 | nt | nt
CCOc1ccc(C2=C/C(=C/c3cccs3)C(=O)O2)cc1 | 4.1 | 5.8* | -0.2 | 0.7 | -0.6 | 12.3
N#CCCN1CCN(c2ccc(F)cc2[N+](=O)[O-])CC1 | 12.7 | 5.3* | -0.2 | 9.4 | 2.8 | -10.8
O=c1oc2c(CN3CCOCC3)c(O)ccc2cc1-c1ccc(F)cc1 | 7.3 | 14.2* | 0.7 | -3.6 | -0.4 | -2.7
CCOC(=O)C1=C(C)N=c2s/c(=C\c3ccc(OC(C)=O)c(OC)c3)c(=O)n2C1c1ccc(OC)cc1 (stereo unspecified) | -0.5 | -0.4 | -0.1 | -7.9 | nt | nt
Cn1cc(-c2nc(-c3ccccc3Br)no2)c(=O)c2cc(F)ccc21 | -0.3 | 3.4 | -0.4 | -17.2 | nt | nt
COC(=O)Nc1ccc(S(=O)(=O)N2CCCC(C(=O)O)C2)cc1 (stereo unspecified) | 2.7 | 11.3* | 0.1 | 2.4 | -0.4 | -9.0
CC(C)CCNC(=O)c1cc2c(s1)CS(=O)(=O)C2 | 11.3 | 6.5* | -0.1 | 0.8 | 0.4 | 10.2
CN(C)c1ccc(/C=C/CN2CCCCCC2)cc1 | 29.6 | 4.9* | 0.1 | 5.3 | -0.7 | -0.8
COc1ccc(Cc2nnc(SCC(=O)Nc3ccc(F)cc3)o2)cc1 | -2.4 | -0.3 | 0.3 | 1.6 | nt | nt
Cc1ccc(NCCNS(=O)(=O)c2cc(C)c(C)cc2C)nn1 | 9.3 | 8.4* | 0.8 | 1.6 | -0.2 | 2.8
COC(=O)c1ccc2c(=O)n(CCc3ccc(S(N)(=O)=O)cc3)c(SCC(=O)c3ccccc3)nc2c1 | -7.4 | -0.6 | 0.4 | -4.5 | nt | nt
O=C(NNC(=O)c1ccccc1I)c1cccs1 | 4.0 | 5.8* | 0.2 | -1.5 | -0.5 | -10.9
CCOC(=O)c1[nH]c(C)c(C(=O)Nc2ccc(C)c(C)c2)c1C | -6.3 | 5.0* | -0.2 | 3.8 | 0.4 | 3.7
CC(=O)Nc1ccc(NC(=O)c2ccnc(-c3cccs3)c2)cc1 | 28.5 | -0.3 | -0.1 | -0.3 | nt | nt
COC(=O)C(CCSC)NC(=O)c1ccccc1F (stereo unspecified) | 11.1 | 6.9* | 0.6 | -1.4 | 0.5 | -4.2
Cc1cccc(NC(=O)CN(C2=NC3CS(=O)(=O)CC3S2)c2ccccc2)c1 (stereo unspecified) | 16.9 | -2.0 | -0.2 | 4.9 | nt | nt
Cc1cc(O)c(C(=O)/C=C/c2ccccc2Br)c(=O)o1 | -12.3 | 0.2 | 0.0 | -2.2 | nt | nt
